Assay results: PubChem BioAssay (Tox21)
Results filed as inconclusive are left out. Activity calls are given as the source filed them. Unless noted, the call rests on the fitted dose curve; in most records, active means well fitted curve in the direction sought with a large enough effect in the repeat runs; inconclusive means weak or mixed curves; inactive means no such curve, though single readings can be large; an effect the other way counts as inactive or inconclusive.

Assays:
[1] = biological target: Peroxisome proliferator-activated receptor gamma (Homo sapiens) (UniProt P37231); assay: qHTS assay to identify small molecule antagonists of the peroxisome proliferator-activated receptor gamma (PPARg) signaling pathway (AID 743191; calls by dose curve; further: nearly all actives have a fitted effect of over 30% in size; further: potency means the concentration at half of the fitted maximal effect)
Chain of Peroxisome proliferator-activated receptor gamma (Homo sapiens) (P37231 whole entry, looked up): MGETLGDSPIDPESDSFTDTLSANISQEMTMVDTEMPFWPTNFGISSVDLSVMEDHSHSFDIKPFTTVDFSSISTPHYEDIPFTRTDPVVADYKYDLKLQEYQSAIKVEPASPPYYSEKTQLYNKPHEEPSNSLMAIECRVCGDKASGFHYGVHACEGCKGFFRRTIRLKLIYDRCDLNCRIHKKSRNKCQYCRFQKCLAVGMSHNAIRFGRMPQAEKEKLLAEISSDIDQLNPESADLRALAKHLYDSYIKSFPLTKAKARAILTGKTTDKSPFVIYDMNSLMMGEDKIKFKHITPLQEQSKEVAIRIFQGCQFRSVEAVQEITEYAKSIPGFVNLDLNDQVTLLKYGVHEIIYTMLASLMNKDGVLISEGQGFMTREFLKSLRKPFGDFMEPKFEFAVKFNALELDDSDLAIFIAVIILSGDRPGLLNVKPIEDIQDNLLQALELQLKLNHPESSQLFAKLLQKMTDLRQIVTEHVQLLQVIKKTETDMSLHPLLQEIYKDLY
How it was run: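 GeneBLAzer PPARg UAS-bla HEK293H cells, 5 h post-plating, exposed to compounds 17 h at 37C. LiveBLAzer B/G FRET substrate added for 1 h at room temperature; beta-lactamase reporter read by fluorescence intensity.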

[2] = qHTS assay to identify small molecule antagonists of the peroxisome proliferator-activated receptor gamma (PPARg) signaling pathway - cell viability counter screen (AID 743194); further: nearly all actives have a fitted effect of over 55% in size; further: potency means the concentration at half of the fitted maximal effect
How it was run: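 Cytotoxicity counter screen in PPARg-bla HEK293H cells, same wells as reporter assay. Compounds plus 50 nM rosiglitazone (final) for 17 h at 37 C, then viability read by CellTiter-Glo luminescence.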

[3] = qHTS assay for small molecule agonists of the antioxidant response element (ARE) signaling pathway - cell viability counter screen (AID 743203; calls by dose curve; further: nearly all actives have a fitted effect of over 55% in size; further: potency means the concentration at half of the fitted maximal effect)
How it was run: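 Measured in the same wells as the beta-lactamase ARE reporter, this read-out is CellTiter-Glo luminescence from HepG2 ARE-bla cells given compounds for 16 hrs.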

[4] = qHTS assay for small molecule activators of the heat shock response signaling pathway (AID 743210; active means well fitted activation curve with a large enough effect in the signal ratio in the repeat runs, with a control signal flat, not every such curve was filed as active; the % refers to the signal ratio;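 further: HeLa cells with beta-lactamase reporter driven by heat shock elements; series mostly up to about 63 µM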)
How it was run: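 Beta-lactamase reporter read-out: FRET substrate fluorescence after 2.5 h at RT, following 5 h compound treatment at 37 C of HeLa cells carrying HSE-driven bla reporter; quantitative HTS format.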

[5] = qHTS assay to identify small molecule agonists of the peroxisome proliferator-activated receptor delta (PPARd) signaling pathway - cell viability counter screen (AID 743211); further: nearly all actives have a fitted effect of over 55% in size
How it was run: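 qHTS cell viability: PPARd-bla HEK293H; 17 h cpd, 37C; CellTiter-Glo, luminescence at 30 min RT.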

[6] = biological target: Peroxisome proliferator-activated receptor gamma (Homo sapiens) (UniProt P37231); assay: qHTS assay to identify small molecule agonists of the peroxisome proliferator-activated receptor gamma (PPARg) signaling pathway (AID 743094; active means well fitted activation curve with a large enough effect in the signal ratio in the repeat runs, not every such curve was filed as active; the % refers to the signal ratio)
How it was run: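 Cell-based bla reporter, HEK293H background, PPARg-driven UAS. Pre-incubation 5 h, 37C, 5% CO2. Compound 17 h, 37C. Substrate 1 h RT; fluorescence.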

[7] = qHTS assay for small molecule activators of the heat shock response signaling pathway - cell viability counter screen (AID 743209); further: nearly all actives have a fitted effect of over 50% in size
How it was run: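 Same-well multiplex: after 2.5 h room-temperature incubation with LiveBLAzer B/G substrate and fluorescence reading, CellTiter-Glo reagent was added to HSE-bla HeLa cells that had received compound for 5 h at 37 C; luminescence read after 30 min.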

[8] = qHTS assay for small molecule agonists of the antioxidant response element (ARE) signaling pathway (AID 743202; active means well fitted activation curve with a large enough effect in the signal ratio in the repeat runs, not every such curve was filed as active; the % refers to the signal ratio; further: potency means the concentration at half of the fitted maximal effect)
How it was run: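 HepG2 ARE-bla reporter line, 2,000 cells/well; 5 h preincubation 37 C/5% CO2; compound (DMSO) 16 h 37 C; B/G FRET substrate 2 h RT; fluorescence intensity.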

[9] = qHTS assay to identify small molecule that activate the aryl hydrocarbon receptor (AhR) signaling pathway - cell viability counter screen (AID 743086);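 further: HepG2 liver cells carrying the AhR DRE luciferase reporter; series mostly up to about 70 µM; nearly all actives have a fitted effect of over 45% in size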
How it was run: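 HepG2-AhR-luc (HG2L7.5c1) cells, 4000/well, treated 24 h at 37 C with compound; viability measured as CellTiter-Fluor fluorescence after 30 min in the same wells as the luciferase read.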
On the % scale 0 is the no-effect control and ±100 the full control effect.

CC(CCc1ccc(O)cc1)NCCc1ccc(O)c(O)c1 (configuration not stated)
inactive: Potency [1] | Potency [2] | Potency [3] | Potency [4] | Potency [5]

CC(CN(CCN(CC(C)OCCO)CC(C)OCCO)CC(C)OCCO)OCCO (configuration not stated)
active: Potency [2] 37.5 µM | Potency [3] 33.1 µM
inactive: outcome [6] | Potency [7] | Potency [4] | Potency [5]

CSCC[C@H](NC(=O)[C@H](Cc1c[nH]c2ccccc12)NC(=O)CCNC(=O)OC(C)(C)C)C(=O)N[C@@H](CC(=O)O)C(=O)N[C@@H](Cc1ccccc1)C(N)=O
inactive: outcome [6] | Potency [1] | Potency [2] | Potency [8] | Potency [7] | Potency [4] | Potency [5]

Oc1cccc2[nH]ccc12
inactive: Potency [1] | Potency [2] | Potency [3] | Potency [7] | Potency [4] | Potency [5]

COC(=O)Nc1nc2ccc(C(=O)C3CC3)cc2[nH]1
inactive: Potency [2] | Potency [8] | Potency [7] | Potency [5]

C=C(C)c1ccccc1
inactive: Potency [9] | Potency [2] | Potency [8] | Potency [3] | Potency [7] | Potency [4] | Potency [5]

O=C(Nc1ccc(C(=O)O)c(O)c1)c1ccccc1
inactive: Potency [9] | outcome [6] | Potency [2] | Potency [8] | Potency [3] | Potency [7] | Potency [4] | Potency [5]

O=C1OC(=O)c2c(Br)c(Br)c(Br)c(Br)c21
inactive: Potency [9] | outcome [6] | Potency [2] | Potency [3] | Potency [7] | Potency [4] | Potency [5]

CCCOC(=O)c1c(Cl)c(Cl)c(Cl)c(Cl)c1C(=O)OCCC
inactive: Potency [9] | outcome [6] | Potency [3] | Potency [4] | Potency [5]

CCOc1ncc(F)c(=O)[nH]1
inactive: Potency [1] | Potency [2] | Potency [8] | Potency [3] | Potency [5]

SCCc1cnccn1
inactive: Potency [1] | Potency [2] | Potency [3]

CCCCCCCC(=O)Oc1c(Br)cc(C#N)cc1Br
inactive: Potency [9] | Potency [8] | Potency [5]
active: Potency [1] 34.5 µM

COC(=O)C1=C(C)NC(C)=C(C(=O)OC(C)(C)CN(C)CCC(c2ccccc2)c2ccccc2)C1c1cccc([N+](=O)[O-])c1 (configuration not stated)
inactive: outcome [6] | Potency [2] | Potency [3] | Potency [4] | Potency [5]

O=C(O)c1cccc(Oc2ccccc2)c1
inactive: Potency [9] | Potency [1] | Potency [2] | Potency [8] | Potency [3] | Potency [7] | Potency [4] | Potency [5]

CCOC(=O)c1c(N)sc2c1CCN(Cc1ccccc1)C2
inactive: outcome [6] | Potency [1] | Potency [2] | Potency [3] | Potency [7] | Potency [4]

Cc1oc(=O)oc1COC(=O)[C@@H]1N2C(=O)[C@@H](NC(=O)[C@H](N)c3ccccc3)[C@H]2SC1(C)C
inactive: Potency [1] | Potency [2] | Potency [8] | Potency [3] | Potency [7] | Potency [4] | Potency [5]

CCNc1nc(N)nc(Cl)n1
inactive: Potency [9] | Potency [2] | Potency [8] | Potency [3] | Potency [7] | Potency [4] | Potency [5]

Cc1ccc(Nc2c(F)cccc2Cl)c(CC(=O)O)c1
inactive: Potency [9] | Potency [2] | Potency [3] | Potency [7] | Potency [4] | Potency [5]

Cc1ccccc1S(N)(=O)=O
inactive: Potency [9] | Potency [2] | Potency [3] | Potency [7] | Potency [4] | Potency [5]

CC1=CC[C@@H]2C[C@H]1C2(C)C
inactive: Potency [9] | outcome [6] | activity change, negative = cytotoxicity [2] -33.5% [at 13.2 µM] | activation [8] -11.5% [at 18.1 µM] | viability change, negative = cytotoxic [3] -20.1% [at 18.1 µM] | activity change, negative = cytotoxicity [7] -3.23% [at 13.2 µM] | activity change, negative = cytotoxicity [5] -15.6% [at 13.2 µM]

CC(=O)N[C@@H](Cc1ccc(O)cc1)C(=O)O
inactive: Potency [9] | Potency [2] | Potency [8] | Potency [3] | Potency [4] | Potency [5]

CCN(CC)c1cccc(O)c1
inactive: Potency [9] | outcome [6] | Potency [2] | Potency [3] | Potency [7] | Potency [4] | Potency [5]

CCC1CCC(CCC(=O)O)C1 (configuration not stated)
inactive: Potency [9] | Potency [2] | Potency [3] | Potency [7] | Potency [5]

CCOC(=O)N1CCC(Nc2ccc(Cl)cc2N)CC1
inactive: Potency [2] | Potency [3] | Potency [7] | Potency [5]
active: Potency [8] 7.5 µM

Cc1cc(CCCOc2c(C)cc(-c3noc(C(F)(F)F)n3)cc2C)on1
inactive: Potency [1] | Potency [2] | Potency [3] | Potency [4] | Potency [5]

O=[N+]([O-])c1ccc2ncccc2c1
inactive: outcome [6] | Potency [2] | Potency [8] | Potency [3] | Potency [4] | Potency [5]

CCCCOCCOC(=O)c1cccnc1
inactive: Potency [1] | Potency [2] | Potency [8] | Potency [3] | Potency [7] | Potency [4] | Potency [5]

CCN(CC)CC(=O)Nc1c(C)cccc1C(=O)OC
inactive: Potency [2] | Potency [8] | Potency [3] | Potency [7] | Potency [4]

CCOC(=O)Oc1ccc(CCNC(=O)[C@H](CCSC)NC(C)=O)cc1OC(=O)OCC
inactive: Potency [1] | Potency [2] | Potency [8] | Potency [3] | Potency [7] | Potency [4] | Potency [5]

Nc1nc(-c2ccc([N+](=O)[O-])cc2)cs1
inactive: Potency [9] | outcome [6] | Potency [1] | Potency [2] | Potency [3] | Potency [7] | Potency [4] | Potency [5]

CCCCCCC(O)CCCCCCCCCCC(=O)OC (configuration not stated)
inactive: Potency [9] | Potency [8] | Potency [3]

C1=CCC2CC=CC2C1 (configuration not stated)
inactive: Potency [9] | outcome [6] | Potency [1] | Potency [2] | Potency [3] | Potency [7] | Potency [4] | Potency [5]

CCC(=O)OCc1ccc(OC)cc1
inactive: Potency [9] | Potency [2] | Potency [3] | Potency [7] | Potency [5]

COc1ccc(/C=C/C(=O)c2ccc(OC)cc2OC)cc1
active: Potency [1] 9.44 µM
inactive: outcome [6] | Potency [2] | Potency [3] | Potency [7] | Potency [5]

Oc1ccc2c(c1)Cc1ccccc1-2
inactive: Potency [9] | outcome [6] | Potency [2] | Potency [3] | Potency [7] | Potency [4] | Potency [5]
active: Potency [8] 34.4 µM

CCCCCCCC/C=C/C(=O)O
inactive: Potency [2] | Potency [8] | Potency [7] | Potency [4] | Potency [5]

BrC(Br)C(Br)Br
inactive: Potency [9] | outcome [6] | Potency [2] | Potency [8] | Potency [3] | Potency [4] | Potency [5]

CCOC(=O)c1ccc(NC(=O)CN2CCCCC2)cc1
inactive: Potency [9] | Potency [2] | Potency [3] | Potency [4] | Potency [5]
